# Experimental data reported in PubChem BioAssay (NCI).
# Values joined by “and” are separate entries in the source; they are usually repeats but may differ in a detail not shown here. Identical values can stand only once. Compounds without any hit were thinned out: in the full panel of roughly 83,000, 20% have a hit.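 Compound tested at a single concentration for 48 hours in 96-well plates; a percent growth value below 10 was scored as active.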 Active and inactive are the calls of the source. Where a SMILES comes first, the peptide text is derived from it. [ ]: non-standard residue; d: D form. ξ: configuration not given here. ξV = CC(C)C(N)C(=O)O
# Experiments:
# Assay in all cases: NCI-60 one-dose screen, 48 h (100 = growth as untreated, 0 = no growth, -100 = all killed)
# [1] = tested on: SR leukemia; settings: 10 µM unless noted
# [2] = tested on: RPMI-8226 leukemia
# [3] = tested on: OVCAR-8 ovarian
# [4] = tested on: OVCAR-5 ovarian
# [5] = tested on: OVCAR-4 ovarian
# [6] = tested on: SK-OV-3 ovarian
# [7] = tested on: IGROV1 ovarian
# [8] = tested on: OVCAR-3 ovarian
# [9] = tested on: HS 578T breast
# [10] = tested on: NCI/ADR-RES ovarian
# [11] = tested on: BT-549 breast
# [12] = tested on: MDA-MB-435 melanoma
# [13] = tested on: SW-620 colon; settings: 10 µM
# [14] = tested on: MCF7 breast
# [15] = tested on: HCT-116 colon
# [16] = tested on: HCC-2998 colon
# [17] = tested on: KM12 colon
# [18] = tested on: T-47D breast; settings: 10 µM
smiles,measurement,setting,value
CN(C)C(=S)SC(=S)N(C)C,growth,[1],42.6% (inactive) and 52.1% (inactive)
same,growth,[2]; 10 µM,62.7% (inactive)
same,growth,[3]; 10 µM,107% (inactive) and 96.6% (inactive)
same,growth,[4]; 10 µM,106% (inactive) and 108% (inactive)
same,growth,[5]; 10 µM,72.9% (inactive) and 32.9% (inactive)
same,growth,[6]; 10 µM,115% (inactive) and 110% (inactive)
same,growth,[7]; 10 µM,96.2% (inactive) and 94.3% (inactive)
same,growth,[8]; 10 µM,98.8% (inactive) and 96.2% (inactive)
same,growth,[9]; 10 µM,106% (inactive) and 102% (inactive)
same,growth,[10]; 10 µM,104% (inactive) and 101% (inactive)
same,growth,[11]; 10 µM,109% (inactive) and 115% (inactive)
same,growth,[12]; 10 µM,94.6% (inactive) and 93% (inactive)
same,growth,[13],102% (inactive) and 96% (inactive)
same,growth,[14]; 10 µM,35.3% (inactive) and 71.2% (inactive)
same,growth,[15]; 10 µM,87% (inactive) and 67.7% (inactive)
same,growth,[16]; 10 µM,96.7% (inactive) and 107% (inactive)
same,growth,[17]; 10 µM,110% (inactive) and 97.3% (inactive)
OC(CN1CCCC2CCCCC21)c1cc2ccccc2c2ccccc12 (stereo not given),growth,[1],-36.1% (active)
same,growth,[2]; 10 µM,15.8% (inactive)
same,growth,[3]; 10 µM,51.6% (inactive)
same,growth,[4]; 10 µM,34.2% (inactive)
same,growth,[5]; 10 µM,29.1% (inactive)
same,growth,[6]; 10 µM,37.7% (inactive)
same,growth,[7]; 10 µM,58.1% (inactive)
same,growth,[8]; 10 µM,30.6% (inactive)
same,growth,[9]; 10 µM,26.1% (inactive)
same,growth,[10]; 10 µM,17.4% (inactive)
same,growth,[11]; 10 µM,46% (inactive)
same,growth,[12]; 10 µM,32% (inactive)
same,growth,[14]; 10 µM,7.24% (active)
same,growth,[15]; 10 µM,1.99% (active)
same,growth,[16]; 10 µM,13.5% (inactive)
same,growth,[17]; 10 µM,15.9% (inactive)
COC(=O)C1=COC(C)C2C[n+]3ccc4c([nH]c5ccccc54)c3CC12 (stereo not given),growth,[1],104% (inactive) and 99.4% (inactive)
same,growth,[2]; 10 µM,93.9% (inactive) and 95.8% (inactive)
same,growth,[3]; 10 µM,107% (inactive) and 89.8% (inactive)
same,growth,[4]; 10 µM,105% (inactive) and 94.7% (inactive)
same,growth,[5]; 10 µM,100% (inactive) and 108% (inactive)
same,growth,[6]; 10 µM,114% (inactive) and 83.8% (inactive)
same,growth,[7]; 10 µM,103% (inactive) and 82.5% (inactive)
same,growth,[8]; 10 µM,104% (inactive) and 97.4% (inactive)
same,growth,[9]; 10 µM,111% (inactive) and 79.6% (inactive)
same,growth,[10]; 10 µM,108% (inactive) and 102% (inactive)
same,growth,[18],100% (inactive) and 91.5% (inactive)
same,growth,[11]; 10 µM,107% (inactive) and 102% (inactive)
same,growth,[12]; 10 µM,106% (inactive) and 109% (inactive)
same,growth,[14]; 10 µM,96% (inactive) and 79.2% (inactive)
same,growth,[14]; 100 µM,28.2% (inactive) and 1% (active)
same,growth,[15]; 10 µM,98.4% (inactive) and 99.5% (inactive)
same,growth,[16]; 10 µM,111% (inactive) and 94.1% (inactive)
same,growth,[17]; 10 µM,102% (inactive) and 97.8% (inactive)
O=c1ccn(C2CC(O)C(COC(c3ccccc3)(c3ccccc3)c3ccccc3)O2)c(=O)[nH]1 (stereo not given),growth,[1],33.2% [100 µM] (inactive)
same,growth,[2]; 10 µM,95.8% (inactive)
same,growth,[2]; 100 µM,40.2% (inactive)
same,growth,[3]; 10 µM,80.7% (inactive)
same,growth,[3]; 100 µM,44.9% (inactive)
same,growth,[4]; 10 µM,101% (inactive)
same,growth,[4]; 100 µM,73.7% (inactive)
same,growth,[5]; 10 µM,94.5% (inactive)
same,growth,[5]; 100 µM,38.5% (inactive)
same,growth,[6]; 10 µM,99.8% (inactive)
same,growth,[6]; 100 µM,94.9% (inactive)
same,growth,[7]; 10 µM,99.2% (inactive)
same,growth,[7]; 100 µM,58.1% (inactive)
same,growth,[8]; 10 µM,102% (inactive)
same,growth,[8]; 100 µM,47.8% (inactive)
same,growth,[9]; 10 µM,89.3% (inactive)
same,growth,[9]; 100 µM,55.7% (inactive)
same,growth,[10]; 10 µM,85% (inactive)
same,growth,[10]; 100 µM,44.3% (inactive)
same,growth,[11]; 10 µM,84.2% (inactive)
same,growth,[11]; 100 µM,13.9% (inactive)
same,growth,[12]; 10 µM,76.1% (inactive)
same,growth,[12]; 100 µM,45% (inactive)
same,growth,[14]; 10 µM,79.2% (inactive)
same,growth,[14]; 100 µM,16.5% (inactive)
same,growth,[15]; 10 µM,82.2% (inactive)
same,growth,[15]; 100 µM,33.9% (inactive)
same,growth,[16]; 10 µM,122% (inactive)
same,growth,[16]; 100 µM,64.2% (inactive)
same,growth,[17]; 10 µM,90.4% (inactive)
same,growth,[17]; 100 µM,40.3% (inactive)
CC(C)C(NC(=O)CN)C(=O)O (stereo not given) (H-Gly-[ξV]-OH),growth,[1],57% (inactive)
same,growth,[2]; 10 µM,109% (inactive) and 107% (inactive)
same,growth,[3]; 10 µM,101% (inactive) and 110% (inactive)
same,growth,[4]; 10 µM,103% (inactive) and 99.9% (inactive)
same,growth,[5]; 10 µM,105% (inactive) and 102% (inactive)
same,growth,[6]; 10 µM,106% (inactive) and 101% (inactive)
same,growth,[7]; 10 µM,109% (inactive) and 108% (inactive)
same,growth,[8]; 10 µM,112% (inactive)
same,growth,[9]; 10 µM,111% (inactive) and 91.9% (inactive)
same,growth,[10]; 10 µM,105% (inactive) and 111% (inactive)
same,growth,[18],102% (inactive)
same,growth,[11]; 10 µM,83.4% (inactive) and 116% (inactive)
same,growth,[12]; 10 µM,104% (inactive) and 101% (inactive)
same,growth,[14]; 10 µM,106% (inactive) and 101% (inactive)
same,growth,[15]; 10 µM,96.9% (inactive) and 107% (inactive)
same,growth,[16]; 10 µM,103% (inactive) and 106% (inactive)
same,growth,[17]; 10 µM,109% (inactive) and 106% (inactive)
O=C1C=C(O)c2ccccc2C1=O.[Ag],growth,[1],103% (inactive)
same,growth,[2]; 10 µM,104% (inactive)
same,growth,[3]; 10 µM,95.4% (inactive)
same,growth,[4]; 10 µM,115% (inactive)
same,growth,[5]; 10 µM,95.4% (inactive)
same,growth,[6]; 10 µM,137% (inactive)
same,growth,[7]; 10 µM,105% (inactive)
same,growth,[8]; 10 µM,117% (inactive)
same,growth,[9]; 10 µM,96.7% (inactive)
same,growth,[10]; 10 µM,109% (inactive)
same,growth,[18],79.5% (inactive)
same,growth,[11]; 10 µM,115% (inactive)
same,growth,[12]; 10 µM,111% (inactive)
same,growth,[13],106% (inactive)
same,growth,[14]; 10 µM,95.7% (inactive)
same,growth,[15]; 10 µM,111% (inactive)
same,growth,[16]; 10 µM,88.8% (inactive)
same,growth,[17]; 10 µM,96.4% (inactive)
OCC(O)C(O)C(O)C(/C=N/Nc1ccccc1)=N/Nc1ccccc1 (stereo not given),growth,[1],58.8% (inactive)
same,growth,[2]; 10 µM,92.2% (inactive)
same,growth,[3]; 10 µM,92.6% (inactive)
same,growth,[4]; 10 µM,82.3% (inactive)
same,growth,[5]; 10 µM,93.1% (inactive)
same,growth,[6]; 10 µM,99.5% (inactive)
same,growth,[7]; 10 µM,83.4% (inactive)
same,growth,[8]; 10 µM,90.4% (inactive)
same,growth,[9]; 10 µM,79.7% (inactive)
same,growth,[10]; 10 µM,79.8% (inactive)
same,growth,[11]; 10 µM,88.9% (inactive)
same,growth,[12]; 10 µM,78% (inactive)
same,growth,[13],88.3% (inactive)
same,growth,[14]; 10 µM,88.3% (inactive)
same,growth,[15]; 10 µM,84.4% (inactive)
same,growth,[16]; 10 µM,84.2% (inactive)
same,growth,[17]; 10 µM,75.1% (inactive)
Nc1ccc2cc3ccc(N)cc3nc2c1,growth,[1],106% (inactive) and 7.41% (active)
same,growth,[2]; 10 µM,77.5% (inactive) and 3.77% (active)
same,growth,[3]; 10 µM,88% (inactive) and -2.44% (active)
same,growth,[4]; 10 µM,84.9% (inactive) and 26.6% (inactive)
same,growth,[5]; 10 µM,104% (inactive) and -5.13% (active)
same,growth,[6]; 10 µM,78.5% (inactive) and 12.8% (inactive)
same,growth,[7]; 10 µM,111% (inactive) and 19.1% (inactive)
same,growth,[8]; 10 µM,122% (inactive) and 11.3% (inactive)
same,growth,[9]; 10 µM,123% (inactive) and 23.6% (inactive)
same,growth,[10]; 10 µM,89.1% (inactive) and 12.6% (inactive)
same,growth,[11]; 10 µM,95.9% (inactive) and 69.1% (inactive)
same,growth,[12]; 10 µM,103% (inactive) and 23.4% (inactive)
same,growth,[13],103% (inactive) and 10.5% (inactive)
same,growth,[14]; 10 µM,111% (inactive) and -21.7% (active)
same,growth,[15]; 10 µM,109% (inactive) and 3.02% (active)
same,growth,[16]; 10 µM,110% (inactive) and 16.7% (inactive)
same,growth,[17]; 10 µM,121% (inactive) and 9.1% (active)
CCCCCCCCCCSC(=N)N,growth,[1],-25% (active)
same,growth,[2]; 10 µM,-11% (active)
same,growth,[3]; 10 µM,61.5% (inactive)
same,growth,[4]; 10 µM,77.4% (inactive)
same,growth,[5]; 10 µM,76.7% (inactive)
same,growth,[6]; 10 µM,77.5% (inactive)
same,growth,[7]; 10 µM,46.1% (inactive)
same,growth,[8]; 10 µM,67% (inactive)
same,growth,[9]; 10 µM,81.1% (inactive)
same,growth,[10]; 10 µM,69.3% (inactive)
same,growth,[18],-5.33% (active)
same,growth,[11]; 10 µM,85.9% (inactive)
same,growth,[12]; 10 µM,30% (inactive)
same,growth,[14]; 10 µM,8.06% (active)
same,growth,[15]; 10 µM,23.4% (inactive)
same,growth,[16]; 10 µM,-27.2% (active)
same,growth,[17]; 10 µM,23.2% (inactive)
Oc1ccc(N=Nc2ccccn2)c(O)c1,growth,[1],10.6% (inactive)
same,growth,[2]; 10 µM,21.2% (inactive)
same,growth,[3]; 10 µM,18.5% (inactive)
same,growth,[4]; 10 µM,53.8% (inactive)
same,growth,[5]; 10 µM,29.8% (inactive)
same,growth,[6]; 10 µM,25.5% (inactive)
same,growth,[7]; 10 µM,19.9% (inactive)
same,growth,[8]; 10 µM,32.7% (inactive)
same,growth,[9]; 10 µM,65.1% (inactive)
same,growth,[10]; 10 µM,14.7% (inactive)
same,growth,[11]; 10 µM,36.6% (inactive)
same,growth,[12]; 10 µM,32.5% (inactive)
same,growth,[14]; 10 µM,14.5% (inactive)
same,growth,[15]; 10 µM,18.7% (inactive)
same,growth,[16]; 10 µM,30% (inactive)
same,growth,[17]; 10 µM,26.9% (inactive)
O=C(C(=Cc1ccccc1)C(=O)c1ccccc1)c1ccccc1,growth,[1],6.35% (active) and 108% (inactive)
same,growth,[2]; 10 µM,-2.63% (active) and 85.2% (inactive)
same,growth,[3]; 10 µM,47.8% (inactive) and 87% (inactive)
same,growth,[4]; 10 µM,91.7% (inactive) and 84.7% (inactive)
same,growth,[5]; 10 µM,73.6% (inactive) and 84.7% (inactive)
same,growth,[6]; 10 µM,99.5% (inactive) and 106% (inactive)
same,growth,[7]; 10 µM,75.1% (inactive) and 117% (inactive)
same,growth,[8]; 10 µM,66.3% (inactive) and 85.7% (inactive)
same,growth,[9]; 10 µM,65.2% (inactive) and 94.3% (inactive)
same,growth,[10]; 10 µM,54.3% (inactive) and 84.3% (inactive)
same,growth,[11]; 10 µM,66% (inactive) and 103% (inactive)
same,growth,[12]; 10 µM,63.5% (inactive) and 104% (inactive)
same,growth,[14]; 10 µM,25.1% (inactive) and 89.3% (inactive)
same,growth,[15]; 10 µM,18.3% (inactive) and 62.2% (inactive)
same,growth,[16]; 10 µM,92.4% (inactive) and 129% (inactive)
same,growth,[17]; 10 µM,47.8% (inactive) and 88.9% (inactive)
